TGFb inhibitor: qHTS for Inhibitors of TGF-b; AID 588855, 2011; actives 1.2% (n = 410,000); Potency, µM (series often up to 46.1 µM), for inactives: at the top dose activity, negative = inhibition, most hits filed as inhibitors; HepG2 CAGA-GFP TGF-b/SMAD3 reporter, GFP fluorescence, 18 h; TGF-beta stimulated, 500 pg/mL final; further: potency means the concentration at half of the fitted maximal effect; on the % scale 0 is the no-effect control and ±100 the full control effect; nearly all actives have a fitted effect of over 65% in size
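HEPG2 CAGA-GFP reporter cells (1000/well, DMEM with 1% FBS) received compounds, then recombinant TGF-beta at 500 pg/mL final for 18 hours at 37 degrees C. Per-cell GFP summed per well was normalised to unstimulated and stimulated DMSO controls before curve fitting.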
TDP1 cell CPT: qHTS for Inhibitors of human tyrosyl-DNA phosphodiesterase 1 (TDP1): qHTS in cells in presence of CPT; Potency, µM (top dose mostly 46.2 µM), for the others: at the highest dose activity change, negative = growth inhibition, hits mostly inhibitors; AID 686979, 2013; chicken DT40 Tdp1-/-;hTDP1 cells + 20 nM CPT, ATP luminescence, 48 h; actives 12% (n = 420,000); further: potency means the concentration at half of the fitted maximal effect; on the % scale 0 is the no-effect control and ±100 the full control effect; nearly all actives have a fitted effect of over 55% in size
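Chicken DT40 Tdp1-/- cells stably complemented with human TDP1 were seeded at 400 cells/well in medium containing 20 nM camptothecin, exposed to pin-transferred compounds, and grown at 37 °C for at least 48 hr. Viability was read as ATP luminescence.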
HepG2 viability: qHTS for Inhibitors of TGF-b: Cytotox Counterscreen | AID 588856, 2011 | HepG2 CAGA-GFP viability, ATP luminescence, 18 h | actives 0.76% (n = 410,000) | Potency, µM (highest dose often 46.1 µM), for the others: at the highest dose activity change, negative = cytotoxicity, most hits filed as cytotoxic; further: potency means the concentration at half of the fitted maximal effect
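HepG2 CAGA-GFP cells (1000/well, DMEM with 1% FBS) received compound, then TGF-beta at 500 pg/mL final, and were incubated 18 hours at 37 degrees C. Viability was read by CellTiter-Glo luminescence. Media-only wells were set as complete cell-killing and DMSO as no toxicity.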
DT40 TDP1 no CPT: qHTS for Inhibitors of human tyrosyl-DNA phosphodiesterase 1 (TDP1): qHTS in cells in absence of CPT; DT40 Tdp1-/- hTDP1 cells, no CPT, ATP luminescence, 48 h; Potency, µM (titrated, usually from 46.2 µM), without a hit: top-dose activity change, negative = growth inhibition, hits mostly inhibitors; actives 15% (n = 420,000); further: potency means the concentration at half of the fitted maximal effect; on the % scale 0 is the no-effect control and ±100 the full control effect; nearly all actives have a fitted effect of over 55% in size
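Growth of hTDP1-complemented DT40 Tdp1-knockout cells is measured by ATP luminescence after at least 48 hr compound exposure at 37 °C, with DMSO substituting for the 20 nM CPT used in the parallel screen.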
S-ASM inh: Inhibitors of Secretory Acid Sphingomyelinase (S-ASM): qHTS | actives 0.006% (n = 340,000) | Sphingomyelin phosphodiesterase (Homo sapiens), P17405 | placental ASM, HMU-PC fluorogenic substrate, 60 min | AID 504937, 2011 | Potency, µM (highest dose often 57.5 µM), for the others: at the highest dose activity change, negative = inhibition, actives largely listed as inhibitors; further: potency means the concentration at half of the fitted maximal effect
Target sequence (P17405 47-631 limits assumed): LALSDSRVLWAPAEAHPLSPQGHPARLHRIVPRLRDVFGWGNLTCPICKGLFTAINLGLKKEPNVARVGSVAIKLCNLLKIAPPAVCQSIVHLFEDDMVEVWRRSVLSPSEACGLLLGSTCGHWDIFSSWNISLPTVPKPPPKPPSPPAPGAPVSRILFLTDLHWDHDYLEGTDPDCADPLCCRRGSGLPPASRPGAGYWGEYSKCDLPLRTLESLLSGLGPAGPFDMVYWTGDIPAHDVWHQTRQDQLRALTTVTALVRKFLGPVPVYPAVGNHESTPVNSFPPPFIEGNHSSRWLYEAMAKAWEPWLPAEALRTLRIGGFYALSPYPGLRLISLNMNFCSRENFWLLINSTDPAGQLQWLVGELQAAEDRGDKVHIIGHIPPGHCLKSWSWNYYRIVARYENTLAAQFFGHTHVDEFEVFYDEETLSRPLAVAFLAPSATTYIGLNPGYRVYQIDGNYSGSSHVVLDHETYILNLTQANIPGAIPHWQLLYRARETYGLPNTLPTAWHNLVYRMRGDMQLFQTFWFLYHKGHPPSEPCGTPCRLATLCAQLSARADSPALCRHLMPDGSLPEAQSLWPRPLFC
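Human placenta-derived ASM enzyme was preincubated with compound for 10 minutes at room temperature, then given fluorogenic substrate HMU-PC0 (9 uM final) for 60 minutes at 37 °C; a pH 10 stop preceded fluorescence reading at Ex 386/Em 447 nm.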
IL1B secr inh: qHTS for Inhibitors of Inflammasome Signaling: IL-1-beta AlphaLISA Primary Screen; actives 4.7% (n = 360,000); activity change, % at 57.5 µM; THP-1 LPS/ATP IL-1B secretion, AlphaLISA, 16 h; stronger effect = lower value; in the data active means activity change below about -50%; inconclusive means mostly about -30% to -49%; further: on the % scale 0 is the no-effect control and ±100 the full control effect
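Secreted IL-1B measured by AlphaLISA bead assay after 16 h compound exposure of THP-1 cells; compounds (final up to 57.5 uM) added 1 h before LPS (250 ng/mL) and ATP (1.25 mM) stimulation; lower signal means less secretion.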
Starred values were filed as active, the others as inactive; u = inconclusive; x = no result given; [ ] = remark or other dose. Most compounds without a hit are left out; they make up all but 19% or so of the library. Unless noted, the call rests on the fitted dose curve; in most records, active means well fitted curve in the direction sought with a large enough effect; inconclusive means small, poorly fitted or top-dose-only effect, or another doubt; inactive means no such curve, though single readings can be large; an effect the other way counts as inactive or inconclusive.

SMILES | TGFb inhibitor | TDP1 cell CPT | HepG2 viability | DT40 TDP1 no CPT | S-ASM inh | IL1B secr inh
CCCN1C(=O)S/C(=C/c2ccc(N3CCOCC3)o2)C1=O | -8% | 26µM* | -99% | 16µM* | -12% | -91*
Cc1c(C)n(Cc2ccccc2)c2ccc(C(=O)NCc3ccco3)cc12 | -17% | u | -43% | 16µM* | x | x
Cc1ccc(C)c(Cn2c(=O)n(-c3ccccc3)c(=O)c3c4c(sc32)CCCC4)c1 | 10% | u | 0% | -6% | x | x
COc1ccc2nc(SCC(=O)N3CCCCCC3)c(C#N)cc2c1 | -14% | u | -3% | 16µM* | 60% | u
Cc1ccc([C@H]2C[C@H](O)[C@@H](n3cc(COC(=O)c4ccccc4)nn3)CN2Cc2cccs2)cc1 | u | 21µM* | -104% | 23µM* | x | u
CCOc1ccc(N(Cc2cc3cc(C)ccc3[nH]c2=O)C(=O)c2cccc(Cl)c2)cc1 | -6% | 9.2µM* | -16% | u | x | x
CCCN1C(=O)/C(=C2\SC(N3CCCCC3)=NC2=O)c2ccccc21 | -3% | u | -17% | 18µM* | u | -55*
O=C(/C=C/c1ccccc1[N+](=O)[O-])N1CCc2ccccc2C1 | -5% | u | -11% | 16µM* | -3% | -53*
Cc1nnc(C)c2c(C)n(C(c3ccccc3)c3ccccc3)c(C)c12 | u | u | -31% | u | 55% | u
CC1=NN(C(=O)c2ccc(Cn3nc(C)c([N+](=O)[O-])c3C)o2)C(O)(C(F)(F)F)C1 (configuration not stated) | -1% | -26% | 3% | u | 4% | 17
O=C(NNC(=O)c1cccc(S(=O)(=O)N2CCc3ccccc32)c1)c1ccccc1 | -24% | u | -10% | 5.2µM* | -7% | 30
Cc1ccc(S(=O)(=O)CNC(=S)c2ccc3ccccc3c2)cc1 | -25% | u | -20% | 18µM* | u | u
Cc1ccc(C2=NN(C(=O)CCl)C(c3cccs3)C2)o1 (configuration not stated) | 8.9µM* | 2.1µM* | 8.9µM* | 2.6µM* | -2% | -102*
Cc1cc(F)ccc1NC(=O)CS(=O)(=O)c1cccc2nsnc12 | 0% | 11% | -1% | -11% | x | x
COc1ccc(CCNS(=O)(=O)c2c(C)nc3sc(C)cn3c2=O)cc1OC | -2% | -12% | 0% | -4% | x | x
COc1cccc(-c2ncc3ccccc3c2COC(=O)N(C)C)c1 | -18% | 18µM* | -38% | 18µM* | 7% | -5
CCN(c1cccc(C)c1)S(=O)(=O)c1nnc(NC(=O)c2ccccc2Cl)s1 | 0% | u | -50% | u | x | x
Cc1ccc(-n2ncc3c(=O)n(-c4ccc(C)c(C)c4)c(C)nc32)cc1 | 2% | u | -8% | 18µM* | -7% | 0
COc1ccc(CNC(=O)[C@H](C)NC(=O)C2CCN(C(=O)[C@@H](N)Cc3ccccc3)CC2)cc1 | 2% | -5% | 4% | -14% | -4% | -12
COCCCN1CN=C(NS(=O)(=O)c2ccc(NC(C)=O)cc2)NC1 | 6% | -2% | -35% | -13% | x | x
COc1ccc(-c2nnc3c4ccccc4c(C)nn23)cc1 | u | u | -14% | 18µM* | -6% | 19
CCOC(=O)c1ccc(NC(=O)c2ccccc2)cc1 | 4% | -14% | -12% | -15% | -1% | u
COc1ccc([N+](=O)[O-])cc1NC(=O)C(C)Sc1nc(C)c(C)c(C)n1 (configuration not stated) | 0% | u | 10% | 23µM* | -1% | -1
COc1ccc(Cn2ccc3nc(C)c(C(=O)N4CCN(c5ccc(F)cc5)CC4)cc3c2=O)cc1 | -1% | 23µM* | -13% | 15µM* | x | x
CCCCN1CC(O)=C(c2nc(-c3ccc(Cl)cc3)cs2)C1=N | -16% | -13% | 9% | -17% | -1% | 19
SMILES | TGFb inhibitor | TDP1 cell CPT | HepG2 viability | DT40 TDP1 no CPT | S-ASM inh | IL1B secr inh
CCOc1ccc(-c2cc(C(=O)NCc3ccccc3)c3c(-c4ccc(CC)cc4)[nH]nc3n2)cc1 | -14% | 21µM* | 4% | u | x | x
O=C(NCCN1C(=O)S/C(=C\c2cccnc2)C1=O)C1=NN(c2ccccc2)C(=O)CC1 | 3% | u | -1% | 23µM* | -1% | 0
Cc1ccc(-c2c3c(=O)n(C)c(=O)n(C)c3c3c(-c4cccc(C)c4)nc4ccccc4n23)cc1 | 11% | u | -8% | u | x | x
N#Cc1cccc(NC(=O)CCNS(=O)(=O)c2ccc3c(c2)CCN3C(=O)C2CC2)c1 | 7% | u | -6% | u | x | x
COc1ccc(CNC(=O)c2ccc3nc(CCc4ccccc4)oc3c2)cc1OC | 3% | 18µM* | -23% | 16µM* | x | x
CN(C)CCN(C(=O)c1cccc2ccccc12)c1nc2cc3c(cc2s1)OCO3 | 0% | u | -24% | u | 0% | -91*
CC(=O)Nc1cccc(NC(=O)c2cccc(Cl)c2)c1 | -2% | -15% | 9% | -6% | x | 13
CN(C)c1ccc(NC(=O)CSc2nnc(C3CCCCC3)n2N)cc1 | 1% | -9% | -5% | 13% | 6% | -11
Fc1ccc(CNC(=S)Nc2ccc(Cl)cc2)cc1 | u | u | -42% | u | -2% | -16
COc1ccc(/C=C2\SC(=N)N(c3nccs3)C2=O)cc1OC | -25% | 13µM* | -10% | 5.8µM* | -5% | -1
COc1ccccc1CN1CCC2(CC1)c1ccccc1[C@@H](NC(=O)c1ccco1)[C@@H]2OC | x | -17%[9.04 µM] | x | -24% | x | x
CN1C(=O)[C@H]2[C@@H](/C=C/c3ccccc3)N3C(=O)CN(CCO)C(=O)[C@@]3(C)[C@H]2C1=O | 16% | 4% | 9% | -3% | 0% | 32

Screening results as filed in PubChem BioAssay.
